{
  "source": "the supplement of paper PMC11417369",
  "note": "± gives the standard deviation of the averaged measurements. The full ranking holds about 25,000 sequences; the median of “ln(normalized median fluorescence intensity)” is about 7.9, and the highest 2% start at about 11. Many of the other results were omitted from the sample, so the highest values are more common in it than they were.",
  "data": [
    {"test_system": "PfAP2-I AP2 domain 3 (GST-tagged)", "assay": "gcPBM binding intensity (ln(normalized median fluorescence intensity)); higher = stronger DNA binding", "method_in_brief": "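Binding intensity is the highest Masliner-normalised natural-log median intensity over replicate spots in either probe orientation. To obtain it, GST-tagged P. falciparum DNA-binding domains made in E. coli were incubated for 1 h on an Agilent 4 × 180k array of primer-extended double-stranded 36-bp intergenic genomic probes plus negative controls. Detection used Alexa488 anti-GST antibody with scanning at 488 nm.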", "values": [
      {"sequence": "TAAATAAATAAAAATAGTACATAATTATTATTATTA [XGTACX_site4981]", "gcPBM binding intensity (ln)": "7.42 ± 0.22"},
      {"sequence": "GTTTATCACAGCCACGCACACATAATATCTGTATAT [CACACA_site5929]", "gcPBM binding intensity (ln)": "8.18 ± 0.59"},
      {"sequence": "TAAAATAAAAATATAGTGCACAGATTTTGATATTTT [GTGCAC_site9696]", "gcPBM binding intensity (ln)": "11.2 ± 0.23"},
      {"sequence": "TATATGAAGTACACAATACACACTAATTATATATAA [CACACA_site2608]", "gcPBM binding intensity (ln)": "8.155 ± 0.035"},
      {"sequence": "GAAAAAATTTTATGGTGTACTTTATTTATTTATATA [XGTACX_site6323]", "gcPBM binding intensity (ln)": "8.06 ± 0.28"},
      {"sequence": "AAAAAAAAAAAAAAGGTGCATACTTTGAATTAATAT [GTGCAC_site9401]", "gcPBM binding intensity (ln)": "9.87 ± 0.17"},
      {"sequence": "TATAAAAAAAAAAAATATATATATATATAAATATAA [TGCATGCA_negctrl_site367]", "gcPBM binding intensity (ln)": "7.28 ± 0.37"},
      {"sequence": "GAATAATATGGACATACACACATATACATACCTATA [CACACA_site7075]", "gcPBM binding intensity (ln)": "8.07 ± 0.59"},
      {"sequence": "ATATAATATTAGTGCACACACAAAAATGTACTAAAC [CACACA_site632]", "gcPBM binding intensity (ln)": "11.3 ± 0.54"},
      {"sequence": "TATATATATATATATGCATGTACATATATTTGTTAT [TGCATGCA_site379]", "gcPBM binding intensity (ln)": "9.45 ± 0.14"},
      {"sequence": "TATGATTAATTACCACAATTGACAAAAAAAAAAAAA [CACACA_negctrl_site336]", "gcPBM binding intensity (ln)": "8.13 ± 0.87"},
      {"sequence": "ACACGTTTATATAAAAAATTAAAATTTTTCTTATTT [CACACA_negctrl_site1523]", "gcPBM binding intensity (ln)": "7.95 ± 0.32"},
      {"sequence": "CTATTATCGGTTCCTACACACAAATATATATGTCTA [CACACA_site3579]", "gcPBM binding intensity (ln)": "8.1 ± 0.57"},
      {"sequence": "AAAATAAATAAAAAAAGTACATATATAATTTATAAA [XGTACX_site2411]", "gcPBM binding intensity (ln)": "7.75 ± 0.39"},
      {"sequence": "CATTATTATGATAGTTGTACAATTTTTATAAAAAAT [XGTACX_site4411]", "gcPBM binding intensity (ln)": "7.93 ± 0.35"},
      {"sequence": "TAATAATCAAGTTAACGTACAAAATCATCTATAGAA [XGTACX_site5921]", "gcPBM binding intensity (ln)": "8.03 ± 0.13"},
      {"sequence": "TATGTACACCCATATACACACCTCTATAATATATAT [CACACA_site4563]", "gcPBM binding intensity (ln)": "8.38 ± 0.18"},
      {"sequence": "TAGGTCCTCATTTTATGTACATAAAGAAATATGATT [XGTACX_site4138]", "gcPBM binding intensity (ln)": "7.86 ± 0.36"},
      {"sequence": "ATTTCTTTTTTATTGAGTACATATGACCATGTTCAA [XGTACX_site5365]", "gcPBM binding intensity (ln)": "8.14 ± 0.38"},
      {"sequence": "TAATAATATAAATATGCACACAAATTATTACCCAAA [CACACA_site8805]", "gcPBM binding intensity (ln)": "8.97 ± 0.47"},
      {"sequence": "TTTTCTATTTAATTGGTGCACTGATATATACACATA [GTGCAC_site9533]", "gcPBM binding intensity (ln)": "11.3 ± 0.54"},
      {"sequence": "TATATTTCAGGGGGGAGTACAAATTTTTTTATATAA [XGTACX_site1600]", "gcPBM binding intensity (ln)": "11 ± 0.52"},
      {"sequence": "TTAGAAAAATTATATATACACACTTATATTTATATA [CACACA_site2821]", "gcPBM binding intensity (ln)": "7.28 ± 0.4"},
      {"sequence": "ACAAGACAGATATATACACACATACATACATACATA [CACACA_site7472]", "gcPBM binding intensity (ln)": "8.12 ± 0.64"}
    ]}
  ]
}
